Measured values from PubChem BioAssay AID624330 (Southern Research Specialized Biocontainment Screening …, 2012).
The campaign covered roughly 340,000 compounds. About 2,100 (0.62%) were called active.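 How the source made its calls: active means first-screen hits whose inhibition reached a set limit at any dose in the follow-up dose series; inconclusive means inhibition above the set first-screen limit but never retested; inactive means the rest.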 The list is a sample of the results. Measured potencies and affinities stand elsewhere.

biological target: Rac GTPase-activating protein 1 (Homo sapiens) (UniProt Q9H0H5); test: blockers of MgcRacGAP-driven Rac1 GTP hydrolysis – biochemical, ADP Hunter fluorescence, primary and confirmatory, confirmation (AID 624330); details: MgcRacGAP-stimulated Rac1 GTP hydrolysis, at 30 µM, stronger effect = higher value, GST-tagged Rac1 F28L mutant substrate;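 further: fluorescence reports GDP produced by GAP-driven GTP hydrolysis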
Sequence (Q9H0H5 whole entry, looked up): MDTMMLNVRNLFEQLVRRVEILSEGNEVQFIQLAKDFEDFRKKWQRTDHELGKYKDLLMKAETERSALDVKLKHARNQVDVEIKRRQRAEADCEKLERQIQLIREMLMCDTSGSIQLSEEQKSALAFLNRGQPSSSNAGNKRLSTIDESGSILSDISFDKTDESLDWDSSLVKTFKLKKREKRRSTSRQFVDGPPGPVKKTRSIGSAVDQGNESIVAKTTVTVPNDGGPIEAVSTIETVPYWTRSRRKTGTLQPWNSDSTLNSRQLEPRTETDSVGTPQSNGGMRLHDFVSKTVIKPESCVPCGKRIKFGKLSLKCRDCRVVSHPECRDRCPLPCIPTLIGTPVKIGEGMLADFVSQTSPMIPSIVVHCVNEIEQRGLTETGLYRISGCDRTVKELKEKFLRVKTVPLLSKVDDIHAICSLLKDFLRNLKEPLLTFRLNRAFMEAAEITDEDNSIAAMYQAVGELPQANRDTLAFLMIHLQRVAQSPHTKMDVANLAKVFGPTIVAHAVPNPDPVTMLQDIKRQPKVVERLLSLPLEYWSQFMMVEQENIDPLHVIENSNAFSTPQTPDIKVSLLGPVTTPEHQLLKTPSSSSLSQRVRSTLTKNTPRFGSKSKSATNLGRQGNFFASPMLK

inhibition, inactive:
Cc1ccc(Sc2ccc(N)cc2C#N)cc1 4.36%
COC(=O)c1ccc(Sc2ccc(C)cc2)c(N)c1 9.92%
NC(=S)c1ccc(OCCCc2ccccc2)cc1 8.89%
Nc1ccc(C(=O)OCCc2ccccc2)cc1 6.65%
CC(=O)NC(Cc1ccc(C(C)C)cc1)C(=O)NC1CCN(c2nc(C)cc(C)n2)CC1 (stereo not drawn) 7.86%
CC(c1ccc2ccccc2c1)c1ccccc1C(=O)O (stereo not drawn) 5.25%
N#C/C(=C/c1ccc(N2CCCCCC2)o1)c1ccc(Cl)cc1 38.4%
N#C/C(=C/c1ccc(N2CCOCC2)o1)c1ccc(Cl)cc1 41.4%
N#C/C(=C\c1ccc(N2CCOCC2)cc1)c1ccccc1 -4.89%
N#C/C(=C/c1ccc(N2CCOCC2)o1)c1ccc(Br)cc1 27%
O=C1c2ccccc2C(=O)N1Cc1ccco1 8.18%
COC(=O)C1=C(C)N(Cc2ccco2)C(=O)/C1=C\c1ccc(N(C)C)cc1 1.57%
CCN(CC)c1ccc(C=C2C(=O)OC3(CCCC3)OC2=O)cc1 14.2%
O=C1c2cccc3cccc(c23)C(=O)N1Cc1ccco1 6.44%
CCN(CC)c1ccc(C=C2C(=O)OC3(CCCCC3)OC2=O)cc1 4.11%
CN(C)c1ccc(C=C2SC(=S)N(Cc3ccco3)C2=O)cc1 9.1%
COCCNC(=S)N/N=C/c1c2ccccc2cc2ccccc12 6.58%
COc1ccccc1CC(=O)Nc1ccc2c(C)cc(=O)oc2c1 4.86%
COC(=O)C(CC(C)C)NC(=O)c1cccs1 (stereo not drawn) 0.95%
COc1ccc(N=C2S/C(=C\c3cccs3)C(=O)N2CC(C)C)cc1 12.5%
O=C(CN1CCN(Cc2cccc(C(F)(F)F)c2)CC1)NCC(=O)Nc1ccc(F)c(F)c1F 3.75%
O=C(CN1CCCCC1)NCC(=O)Nc1ccc(F)c(F)c1F -2.94%
CC(C(=O)NCC(=O)Nc1ccc(F)c(F)c1F)N1CCN(Cc2ccc(C#N)cc2)CC1 (stereo not drawn) -0.12%
CC(C(=O)Nc1ccc(F)c(F)c1F)N1CCCCCC1 (stereo not drawn) 9.76%
COc1ccc(N(CC(C)C)S(=O)(=O)c2nnc(NC(=O)CC(C)C)s2)cc1 2.69%
CC(=O)Nc1cc(-c2ccccc2)nn1Cc1ccc(Cl)cc1 -1.04%
[O-]/[N+](=N\Nc1ccc(Cl)cc1)c1ccccc1 9.79%
CN(C)c1ccc(/C=C/c2cc[n+](C)cc2)cc1 22.9%
CC[n+]1cc(C)ccc1/C=C/c1ccc(N(C)C)cc1 7.19%
CN1/C(=C/c2cc[n+](C)c3ccccc23)C=Cc2ccccc21 31.4%
CC[n+]1ccccc1/C=C/c1ccc(N(C)C)cc1 10.2%
CN1C=C/C(=C\c2cc[n+](C)c3ccccc23)c2ccccc21 -0.62%
CN(C)c1ccc(C=Cc2ccnc3c(O)cccc23)cc1 8.47%
